Screening results from PubChem.
Hits are enriched below; roughly 21% of the tested compounds scored in any of these assays.
Gal4-VP16 FLuc: inhibits Gal4-VP16 luciferase reporter, ROR gamma counter-screen | Drosophila S2 Gal4-VP16 UAS-luciferase, luminescence, 20 h | actives 3.5% (n = 310,000) | Potency, µM (top dose mostly 53.6 µM), without a hit: top-dose activity, negative = inhibition, hits mostly inhibitors;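 note: Gal4-VP16 expression switched on by copper sulfate through the metallothionein promoter; potency is the fitted concentration of half-maximal effect; nearly all actives have a fitted effect of over 50% in size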
DT40 TDP1 CPT: DT40-hTDP1 cell growth loss with CPT; chicken DT40 Tdp1-/-;hTDP1 cells + 20 nM CPT, ATP luminescence, 48 h; Potency, µM (titrated, usually from 46.2 µM), for the others: at the highest dose activity change, negative = growth inhibition, usual class: inhibitors; actives 12% (n = 420,000); AID 686979; note: potency is the fitted concentration of half-maximal effect; nearly all actives have a fitted effect of over 55% in size
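Cell growth measured by CellTiter-Glo luminescence after a minimum 48 h, 37 C compound exposure with 20 nM CPT in Tdp1-knockout DT40 cells stably expressing hTDP1, seeded 400/well; qHTS titration format.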
ELG1 DNA repair: blocks ELG1-dependent DNA repair in HEK293T cells; Potency, µM (top dose mostly 46.1 µM), inactives show at the highest dose activity change, negative = inhibition, hits mostly inhibitors; actives 2.3% (n = 330,000); HEK293T ELG1-luciferase reporter, luminescence, 16 h; DNA damage induced by 5-fluorouridine; note: potency is the fitted concentration of half-maximal effect; nearly all actives have a fitted effect of over 55% in size
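Luminescence from the luciferase reporter, measured 30 min after ONE-Glo reagent at room temperature, was the read-out. Beforehand, 2,000 cells per well were exposed for 16 hr at 37 °C to 5-fluorouridine together with compound or vehicle.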
IL-1B inflam inh: inhibitors of inflammasome signaling (IL-1 beta secretion) | THP-1 LPS/ATP IL-1B secretion, AlphaLISA, 16 h; stronger effect = lower value | activity change, % at 57.5 µM | actives 4.7% (n = 360,000) | AID 743279; in the data active = activity change below about -50%; inconclusive = mostly about -30% to -49%
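Secreted IL-1B measured by AlphaLISA bead assay after 16 h compound exposure of THP-1 cells; compounds (final up to 57.5 uM) added 1 h before LPS (250 ng/mL) and ATP (1.25 mM) stimulation; lower signal means less secretion.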
RORg inh: inhibitors of mouse ROR gamma transcriptional activity; Drosophila S2 Gal4-RORgamma UAS-luciferase reporter, 20 h; actives 5.4% (n = 310,000); P51450; AID 2551; Potency, µM (doses to about 53.6 µM), for inactives: at the highest dose activity change, negative = inhibition, actives largely listed as inhibitors; note: potency is the fitted concentration of half-maximal effect; nearly all actives have a fitted effect of over 60% in size
Target sequence (P51450 whole entry, looked up, the tested form may be a part): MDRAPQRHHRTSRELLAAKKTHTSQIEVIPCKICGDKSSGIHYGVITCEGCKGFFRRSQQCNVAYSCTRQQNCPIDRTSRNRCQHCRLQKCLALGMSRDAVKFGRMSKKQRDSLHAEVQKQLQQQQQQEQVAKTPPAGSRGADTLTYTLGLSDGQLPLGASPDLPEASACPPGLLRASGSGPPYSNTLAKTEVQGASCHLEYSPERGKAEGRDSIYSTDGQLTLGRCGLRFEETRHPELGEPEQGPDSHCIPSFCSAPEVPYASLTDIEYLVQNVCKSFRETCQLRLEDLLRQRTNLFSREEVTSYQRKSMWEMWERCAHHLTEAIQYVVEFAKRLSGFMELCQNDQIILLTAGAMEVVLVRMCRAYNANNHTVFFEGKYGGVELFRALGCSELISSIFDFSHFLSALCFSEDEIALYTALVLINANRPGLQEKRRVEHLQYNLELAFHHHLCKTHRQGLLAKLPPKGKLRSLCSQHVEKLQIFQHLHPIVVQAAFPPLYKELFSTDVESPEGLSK
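ROR gamma transcriptional activity was tracked as Gal4-UAS luciferase output in stably transfected Drosophila Schneider cells, with compound added 1 hr before 700 uM copper sulfate induction and a 20 hr ambient-temperature incubation.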
DT40 TDP1 no CPT: qHTS for Inhibitors of human tyrosyl-DNA phosphodiesterase 1 (TDP1): qHTS in cells in absence of CPT. AID 686978, 2013. actives 15% (n = 420,000). DT40 Tdp1-/- hTDP1 cells, no CPT, ATP luminescence, 48 h. Potency, µM (series often up to 46.2 µM), for inactives: top-dose activity change, negative = growth inhibition, usual class: inhibitors; note: potency is the fitted concentration of half-maximal effect; nearly all actives have a fitted effect of over 55% in size
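Compound effects on proliferation are scored in DT40 Tdp1-/-;hTDP1 cells in the absence of CPT. ATP levels (CellTiter-Glo luminescence) are recorded after a ≥48 hr, 37 °C incubation.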
Active calls of the source: *; u = inconclusive; x = no result given; [ ] = dose if it differs, or a comment. Unless noted, calls come from the whole dose curve; as a rule, active = well fitted curve in the direction sought with a large enough effect; inconclusive = small, poorly fitted or top-dose-only effect, or another doubt; inactive = no such curve, though single readings can be large; an effect the other way counts as inactive or inconclusive. % is set by controls: 0 for no effect and ±100 for the full control effect.

SMILES	Gal4-VP16 FLuc	DT40 TDP1 CPT	ELG1 DNA repair	IL-1B inflam inh	RORg inh	DT40 TDP1 no CPT
CC(C)Sc1nc(N2CCOCC2)c2c(c1C#N)CC(C)(C)N(C)C2	0.2%	18.4µM*	2.9%	10.1	-19.8%	16.4µM*
O=[N+]([O-])c1ccc(Cl)c2cccnc12	-12.3%	-26.1%	-21.6%	-22.4	20.9%	u
COc1ccc(S(=O)(=O)N2CCN(c3nc(-c4cccnc4)nc4ccccc34)CC2)cc1	x	18.4µM*	u	-21.9	x	8.2µM*
O=C(NC(=S)N1CCOCC1)c1ccccc1Cl	u	-9.6%	13.0%	-2.2	2.82µM*	18.0%
COc1ccc(CN2C(=O)C(CC(=O)NCC3CCCCC3)CC(C(=O)N(C)C)=C2C)cc1 (stereo not drawn)	x	u	x	-23.8	x	u
COc1cc(OC)cc(-c2n[nH]c(=S)n2-c2cc(OC)ccc2OC)c1	-11.5%	-13.0%	2.7%	27.6	u	1.5%
CCCCCC(=O)NNC(=O)c1ccc(-c2ccccc2)cc1	0.3%	-2.2%	2.3%	-12.6	6.1%	-17.8%
CCC(SC1=NCCS1)C(=O)Nc1nnc(-c2ccccc2OC)s1 (stereo not drawn)	15.8µM*	u	18.4µM*	-14.1	6.31µM*	u
Fc1ccc(NCc2cccn2-c2nnc(N3CCOCC3)s2)cc1	x	-17.8%	x	x	x	-26.7%
CC(C)(C)NC(=O)C1C(c2ccc(C(F)(F)F)cc2)=Nc2ccccc2N1C(=O)c1cccc2ccccc12 (stereo not drawn)	x	u	x	24.1	x	u
Cc1cccc(OCCSc2nc3ccc(NC(=O)c4cccs4)cc3s2)c1	x	16.4µM*	x	x	x	11.6µM*
CSC(C1CCCC1)n1nnc2ccccc21 (stereo not drawn)	x	-28.9%	2.5%	42.0	x	-22.4%
Cc1ccc(NC(=O)CCNS(=O)(=O)c2ccc3c(c2)CCN3C(=O)C2CC2)c(Cl)c1	x	5.17µM*	x	x	x	4.11µM*
CC(C)C(NC(=O)c1c(F)cccc1F)C(=O)N1CCN(S(=O)(=O)/C=C/c2ccccc2)CC1 (stereo not drawn)	x	-11.6%	-17.8%	-4.4	x	-10.9%
O=C1Nc2ccc(Br)cc2C12NNc1ccccc1O2 (stereo not drawn)	u	u	27.4%	-5.0	11.2µM*	18.4µM*
CC(=O)c1ccc(NC(=O)C2CCCN(c3ncnc4c3nc3n4CCCCC3)C2)cc1 (stereo not drawn)	u	u	-26.7%	-61.1*	-7.2%	13µM*
O=[N+]([O-])c1ccc(N2N=C(c3ccco3)CC2c2ccccc2)cc1 (stereo not drawn)	6.3%	u	-2.5%	-55.1*	32.6%	u
COc1ccc(CNC(=O)COC(=O)c2[nH]c(C)c(C(C)=O)c2C)cc1OC	x	-1.5%	u	25.4	x	-15.4%
FC(F)(F)c1cc(CN2CC3(CCNCC3)C2)cc(C(F)(F)F)c1	-8.7%	18.4µM*	x	x	-2.8%	7.31µM*
COc1ccc(N2C(=O)[C@@H]3C[C@H]2CN3Cc2cccn2-c2ccc(Cl)cn2)c(C)c1	x	-0.8%[9.04 µM]	x	x	x	u
COc1ccccc1-c1nc(C(=O)NCC2CCCO2)cc2c1[nH]c1ccccc12 (stereo not drawn)	-3.0%	20.6µM*	u	-23.8	41.0%	14.6µM*
CCOC(=O)c1oc2ccccc2c1NC(=O)CN1CCN(C)CC1	-5.7%	7.6%	1.9%	-2.8	0.1%	-3.7%
COc1ccc(Cl)cc1NC(=O)CC(=O)Nc1cc(Cl)ccc1OC	-7.7%	-1.8%	4.2%	9.1	16.7%	-28.9%
